JMJD2A Tudor inh = qHTS Assay for Inhibitors of JMJD2A-Tudor Domain; AlphaScreen JMJD2A-Tudor / H3K4me3 peptide binding; hit rate 4.4% among 390,000; Lysine-specific demethylase 4A (Homo sapiens), O75164; Potency, µM (series often up to 114 µM), hits mostly inhibitors; note: nearly all actives have a fitted effect of over 50% in size
G9a inh = qHTS Assay for Inhibitors of Histone Lysine Methyltransferase G9a; Histone-lysine N-methyltransferase EHMT2 (Homo sapiens), Q96KQ7; G9a H3K9 monomethylation, AlphaScreen, 2 h; Potency, µM (highest dose often 102 µM), actives largely listed as inhibitors; hit rate 8.8% among 350,000; note: nearly all actives have a fitted effect of over 75% in size
Target sequence (Q96KQ7 913-1193 limits assumed): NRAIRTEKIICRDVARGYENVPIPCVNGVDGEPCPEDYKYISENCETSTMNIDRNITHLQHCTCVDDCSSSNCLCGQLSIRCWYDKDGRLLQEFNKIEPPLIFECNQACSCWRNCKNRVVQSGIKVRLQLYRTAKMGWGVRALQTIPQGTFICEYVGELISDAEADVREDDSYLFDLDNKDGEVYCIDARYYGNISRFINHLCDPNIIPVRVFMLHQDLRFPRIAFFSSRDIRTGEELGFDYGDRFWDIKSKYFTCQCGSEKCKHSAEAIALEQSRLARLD
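Readings reflect AlphaScreen signal from monomethyl-H3K9 antibody detection. HMT at 20 nM; substrate b-H3K9 500 nM; cofactor SAM 20 uM; 2 h RT reaction; compounds tested as titrations in qHTS with 15 min preincubation.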
CtBP-E1A inh = qHTS Assay for Inhibitors of the CtBP/E1A Interaction | hit rate 0.49% among 340,000 | AlphaScreen GST-E1A/His-CtBP binding, 1536-well; hits give low values | activity change, % (no concentration beside the values); in the data active = activity change below about -65%; inconclusive = mostly about -30% to -63%
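Homogeneous bead-based format: GST-tagged E1A captured on glutathione donor beads, His-tagged CtBP on nickel acceptor beads; compounds precede bead addition by 2 h at 37 °C.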
Six1-Eya2 inh = qHTS Assay for Inhibitors of the Six1/Eya2 Interaction. Homeobox protein SIX1 (Homo sapiens) + Protein phosphatase EYA2 (Homo sapiens), …. AlphaScreen GST-Six1/His-Eya2 binding, biochemical; hits give low values. activity change, % (no concentration beside the values). hit rate 0.56% among 360,000. AID 651725, 2012; in the data active = activity change below about -65%; inconclusive = mostly about -30% to -63%
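Homogeneous AlphaScreen proximity assay pairing GST-Six1 with His-tagged Eya2 (added as 5X mix: 250 nM and 500 nM) in 50 mM Tris pH 8.0, 300 mM NaCl, 1 mM TCEP. Glutathione donor and nickel acceptor beads; 1 h, 37 °C, dark.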
BAZ2B inh = qHTS Assay for Inhibitors of BAZ2B; Potency, µM (series often up to 114 µM), actives largely listed as inhibitors; hit rate 4.4% among 360,000; Bromodomain adjacent to zinc finger domain protein 2B (Homo sapiens), Q9UIF8; AID 504333, 2011; AlphaScreen BAZ2B-H3K14Ac peptide displacement; note: nearly all actives have a fitted effect of over 60% in size
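AlphaScreen luminescence quantifies BAZ2B engagement of H3K14Ac peptide; the protein and biotinylated peptide are both at 50 nM final, buffer PBS pH 7.4 with 0.01% Tween-20, all steps at room temperature.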
HP1b chromo inh = HTS for Inhibitors of HP1-beta Chromodomain Interactions with Methylated Histone Tails | Chromobox protein homolog 1 (Homo sapiens), P83916 | AlphaScreen HP1-beta / biotin-H3K9me3 peptide binding | Potency, µM (series often up to 114 µM), usual class: inhibitors | hit rate 0.56% among 390,000 | AID 540317, 2011; note: nearly all actives have a fitted effect of over 70% in size
Target sequence (P83916 whole entry, looked up): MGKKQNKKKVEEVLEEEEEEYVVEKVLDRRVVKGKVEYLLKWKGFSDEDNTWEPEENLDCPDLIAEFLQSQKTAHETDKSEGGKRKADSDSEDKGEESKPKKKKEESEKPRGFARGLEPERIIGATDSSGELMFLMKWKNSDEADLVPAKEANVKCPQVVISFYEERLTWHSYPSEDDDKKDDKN
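AlphaScreen: HP1-beta (50 nM) preformed 30 min with biotin-H3(1-18)K9me3 peptide (50 nM) in PBS pH 7.4, 0.01% Tween-20. Compound added for 30 min at RT, then streptavidin donor/nickel chelate acceptor beads (10 ug/mL) for 30 min.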
A number is an active result; n = inactive; u = inconclusive; x = no result shown; ! = a repeat was not active; [ ] = remark or other dose. Only some compounds are listed: those with a hit (about 10% of all), similar ones and a draw of the others. Unless noted, calls come from the whole dose curve; as a rule, active = well fitted inhibition curve with a large enough effect; inconclusive = small, poorly fitted or top-dose-only effect; inactive = no such curve, though single readings can be large or run the other way.

SMILES	JMJD2A Tudor inh	G9a inh	CtBP-E1A inh	Six1-Eya2 inh	BAZ2B inh	HP1b chromo inh
Cc1ccc(Oc2nc3c(c(=O)n(Cc4ccccc4)c(=O)n3C)n2C)cc1C	n	u	x	x	u	n
COc1cccc(NC(=O)CC(C)S(=O)(=O)c2ccc3c(c2)NC(=O)CO3)c1 (centres undefined)	n	n	x	x	n	n
O=C(NNc1nc2cc3c(cc2s1)OCO3)c1ccccc1	n	28µM	n	n	n	n
COc1ccc(/C(C)=N/Nc2ccc(C(=O)O)cc2)c(OC)c1	n	1.6µM	n	n	n	n
Cc1cc(C)nc(NS(=O)(=O)c2ccc(NC(=O)CSc3nc(-c4ccccc4)c(C#N)c(=O)[nH]3)cc2)n1	n	79µM	n	n	x	n
CCOc1cc2[nH]c(=S)n(CCN3CCCCC3CC)c(=O)c2cc1OCC (centres undefined)	n	56µM	n	n	n	n
Cc1cc(SC(C)C(=O)NCC(=O)Nc2ccc(F)c(F)c2F)nc2ccccc12 (centres undefined)	n	n	n	n	n	n
c1c[nH]c(CN2CCN(Cc3ncc[nH]3)CC2)n1	14µM	x	n	n	x	n
CNc1ccccc1C(C)(C)c1cc(-c2cccc([N+](=O)[O-])c2)no1	u	32µM	n	n	u	n
Cn1c(=O)[nH]c2sc3c(c2c1=O)CC(C)(C)OC3	n	n[12.7 µM]	n	n	n	n
CSc1oc(-c2ccccc2)nc1S(=O)(=O)c1ccc(C)cc1	n	56µM	n	n	n	n
O=C(CN1CCCC1)Nc1ccc2c(c1)CCC2	3.16µM	25.1µM	n	n	50.1µM	n
O=C1OC(c2ccccc2)Cc2cc(C(=O)N3CCN(c4ccc(F)cc4)CC3)ccc21 (centres undefined)	n	50µM	n	n	n	n
COC(=O)[C@]1(C)N[C@H](c2ccc(-c3ccc(Cl)c(Cl)c3)c(OC)c2)[C@@H]2C(=O)N(C)C(=O)[C@@H]21	89µM	u	n	n	n	n
COc1cc(-c2nn3c(-c4ccccc4)nnc3s2)cc(OC)c1OC	n	45µM	u	n	n	n
COCCNC(=O)NC(=O)CSc1nc(C)c(C)c(C)n1	n	45µM	n	n	n	n
CC(C)(C)OC(=O)N1CCC(c2c(C(=O)NCc3ccc4c(c3)OCO4)cnn2-c2ccc(F)cc2F)CC1	n	n	x	x	n	n
Cc1cc(C)c(NC(=O)Cn2c(=O)n(CC(=O)NCCc3ccccc3)c(=O)c3ccccc32)c(C)c1	n	n	x	x	u	n
COc1cc(/C=N\NC(=O)CNC(=O)C2COc3ccccc3O2)ccc1O (centres undefined)	n	n	n	n	n	n
CCCCOC(=O)c1c(C)oc2c1cc(NS(=O)(=O)c1cc(OC)ccc1OC)c1ccccc12	n	n	x	x	n	n
c1ccc(-c2ccc(OCCOCCn3cncn3)cc2)cc1	31.6µM	u	n	n	50.1µM	u
O=C(CSc1nc(-c2ccccc2)nc2cc(=O)[nH]n12)Nc1ccccc1	56µM	n	x	x	n	n
CC(C)(C)NS(=O)(=O)c1ccc(NC(=O)C2CCCCC2)cc1	n	n	n	n	n	n
NS(=O)(=O)c1ccc(NC(=S)N2CCN(S(=O)(=O)c3ccc(F)cc3)CC2)cc1	x	n	x	x	n	x
Ic1ccc(N2CCN(Cc3c[nH]c4ncccc34)CC2)cc1	89.1µM	23.8µM	n	n	50.1µM	n
C=C(C)CNC(=S)Nc1cccc(N)n1	n	1.3µM	n	n	u	n
Cc1ccc2c(c1)C1C[N+](C)(CC(=O)Nc3ccccc3Cl)CCC1N2C(=O)c1ccccc1Cl (centres undefined)	n	x	n	n	x	n
O=S(=O)(Nc1nc2ccccc2nc1Cl)c1ccc(F)cc1	n	n	n	n	n	n

Screening results (PubChem)
